Screening data from PubChem.
LASV entry inh – qHTS for Inhibitors of binding or entry into cells for Lassa Virus | 1.2% of 300,000 active | Lassa virus pseudotype entry inhibition, cell reporter | Potency, µM (highest dose often 37.9 µM), usual class: inhibitors; calls by dose curve; tested in HEK293 cells; also: nearly all actives have a fitted effect of over 50% in size
SARS PLP yeast – qHTS of Yeast-based Assay for SARS-CoV PLP; S. cerevisiae expressing SARS-CoV PLpro, growth rescue; Potency, µM (top dose mostly 32.9 µM), most hits filed as activators; 0.19% of 330,000 active; AID 485353, 2010; calls by dose curve; also: nearly all actives have a fitted effect of over 55% in size
HCMV inh – qHTS Assay for inhibitors of the human cytomegalovirus (HCMV) | HFF cells, HCMV-luciferase reporter, 72 h; active compounds read low | 4.5% of 410,000 active | activity change, negative = inhibition, % at 57.5 µM; in the data active = activity change below about -60%; inconclusive = no clear call, values can overlap the other calls; inactive = above about -39%
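Luciferase read-out from HCMV-luciferase-infected HFFs (MOI 1 PFU/cell) 72 h post infection at 37C; compounds added after 16 h cell attachment; activity normalized between buffer-only basal and Salinomycin (10uM) inhibitor controls.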
HCV inh – qHTS Assay for Inhibitors of Hepatitis C Virus (HCV). AID 651820, 2012. Huh7.5.1 HCVcc-Cre infection, luciferase reporter, 44 h. 3.4% of 340,000 active. Potency, µM (titrated, usually from 41.8 µM), most hits filed as inhibitors; active = well fitted inhibition curve with a large enough effect; inconclusive = small, poorly fitted or top-dose-only effect, or another doubt; inactive = no such curve, though single readings can be large or run the other way
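A cell-based infection assay in which seeded cells (1,000 per well) receive test compound after 4 h, are inoculated with HCVcc-Cre at approximately 0.5 moi, and are incubated 44 h before luminescence detection.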
FMDV inh – High Throughput Screening for Foot and Mouth Disease Virus Antivirals | FMDV antiviral cell-based qHTS | Potency, µM (top dose mostly 57.9 µM), most hits filed as inhibitors | 1.2% of 410,000 active | AID 1159524, 2015; calls by dose curve; tested in HEK293T cells; also: read-out not given here; nearly all actives have a fitted effect of over 45% in size
Marburg entry inh – qHTS for inhibitors of binding or entry into cells for Marburg Virus. 1.8% of 300,000 active. AID 540276, 2011. Marburg virus pseudotyped entry inhibition, cell reporter. Potency, µM (top dose mostly 37.8 µM), actives largely listed as inhibitors; calls by dose curve; tested in HEK293 cells
Large screens that a line does not name were inactive; ! = not active in a repeat. Hits are enriched below; roughly 8% of the tested compounds scored in any of these assays.

O=C(c1ccc(Cl)c(S(=O)(=O)N2CCCC2)c1)N1CCN(Cc2ccccc2)CC1	HCV inh inconclusive (no result: LASV entry inh, SARS PLP yeast, Marburg entry inh)
O=C(CCN1C(=O)S/C(=C\c2ccccc2)C1=O)N1CCCCC1	Marburg entry inh inconclusive
Fc1ccc2c(c1)C1C=CCC1C(c1cc3c(cc1Br)OCO3)N2 (stereo not given)	FMDV inh inconclusive, Marburg entry inh inconclusive
Cc1ccc(-n2nnnc2SCC(=O)c2cc(C)n(-c3cc(C)on3)c2C)cc1	LASV entry inh 12µM, HCV inh inconclusive (no result: FMDV inh)
Nc1ccccc1C(=O)/C=C/c1ccc2c(c1)OCO2	LASV entry inh inconclusive, HCMV inh -71, Marburg entry inh inconclusive
Cc1nc2c(cnn2-c2ccccc2Cl)c(=O)n1-c1ccc(C(C)C)cc1	LASV entry inh 9.2µM, HCMV inh -60!, HCV inh inconclusive, FMDV inh inconclusive, Marburg entry inh 15µM
COc1ccc(Br)cc1/C=C/c1ccc2cccc(O)c2n1	HCV inh inconclusive
O=C(Nc1cccc(S(=O)(=O)N2CCCC2)c1)c1cccnc1	Marburg entry inh inconclusive
CC(O)CSc1nc2c(c(=O)[nH]c(=O)n2C)n1CC(O)COc1ccccc1 (stereo not given)	HCMV inh -94 (no result: LASV entry inh, Marburg entry inh)
COc1cc(OC)cc(C2=Cc3ccc(OC)cc3C(CC(C)=O)N2c2ccc(-c3cccs3)cc2)c1 (stereo not given)	HCMV inh -82.7 (no result: LASV entry inh, SARS PLP yeast, HCV inh, Marburg entry inh)
CC(=O)c1cccc(NC(=O)C2CCCN(c3nnc(-n4cccc4)s3)C2)c1 (stereo not given)	HCMV inh -103 (no result: SARS PLP yeast, HCV inh, Marburg entry inh)
COc1cc(C2C(C(=O)Nc3ccccc3C)=C(C)Nc3nc(SCc4cc(C)ccc4C)nn32)ccc1O (stereo not given)	HCMV inh -74 (no result: SARS PLP yeast, HCV inh, Marburg entry inh)
Cc1ccc(C(=O)Nc2ccccc2)cc1S(=O)(=O)Nc1ccc(Br)cc1	LASV entry inh inconclusive (no result: SARS PLP yeast, HCV inh, Marburg entry inh)
CCOc1ccc(Nc2oc(-c3ccco3)nc2C#N)cc1	none
CCN(CC)CCNc1ncnc2c1sc1nc(N3CCCC3)c3c(c12)CC(C)(C)OC3	LASV entry inh inconclusive, HCV inh 2µM, FMDV inh inconclusive, Marburg entry inh inconclusive
CCOC(=O)c1c(NC(=O)C(C)Sc2cn(CCNC(=O)c3ccc(OCC)cc3)c3ccccc23)sc2c1CCC2 (stereo not given)	none (no result: SARS PLP yeast, HCV inh)
Cc1ccc(NC(=O)C2COc3ccccc3O2)cc1S(=O)(=O)N1CCCCC1 (stereo not given)	HCMV inh inconclusive, HCV inh 11µM, FMDV inh inconclusive (no result: LASV entry inh, Marburg entry inh)
CC(=O)Nc1ccc(NC(=O)CSc2nc3ccccc3c(=O)n2CCCN2CCOCC2)cc1	none
Cc1cc(C)cc(NC(=O)CCCc2nc(-c3ccco3)no2)c1	none (no result: SARS PLP yeast, HCV inh)
COc1ccc(NC(=O)c2cc(S(=O)(=O)N3CCCC3)oc2C)cc1	HCMV inh -65 (no result: LASV entry inh, Marburg entry inh)
COc1ccccc1CNCC(=O)Nc1cc(S(=O)(=O)N2CCCCC2)ccc1C	LASV entry inh inconclusive, HCV inh inconclusive, FMDV inh inconclusive
COc1ccccc1CN1CCOc2ccc(C(C)(O)COc3ccccc3)cc2C1 (stereo not given)	none (no result: LASV entry inh, SARS PLP yeast, HCMV inh, HCV inh, Marburg entry inh)
N/C(=N\OCc1ccccc1)c1nonc1N	none (no result: LASV entry inh, Marburg entry inh)
CN(C)CCNc1ncnc2c1sc1nc(N3CCCC3)c3c(c12)CC(C)(C)OC3	LASV entry inh inconclusive, HCMV inh inconclusive, HCV inh 13µM, FMDV inh inconclusive, Marburg entry inh 7.9µM
CC(=O)Nc1ccc(S(=O)(=O)NCCC(=O)NCCc2ccc(F)cc2)cc1	none
COc1ccc(CN2CCCC(c3nc(-c4ccncc4)ncc3-c3ccccc3C)C2)c(OC)c1 (stereo not given)	none (no result: LASV entry inh, SARS PLP yeast, HCMV inh, HCV inh, Marburg entry inh)
CCOc1ccc(-c2cc3c(=O)n(CC(=O)NCc4ccc(F)cc4)ccn3n2)cc1	LASV entry inh inconclusive (no result: SARS PLP yeast, HCV inh, Marburg entry inh)
O=[N+]([O-])c1cccnc1N1CCN(c2ccccc2F)CC1	HCMV inh -61
CC(=O)c1ccc(-c2ccc(C(=O)Nc3nc(-c4ccccn4)cs3)o2)cc1	HCV inh 2.51µM (no result: LASV entry inh, Marburg entry inh)
COc1ccc(CN2CCC3(CCC(CNC(=O)c4ccco4)O3)CC2)c(OC)c1C (stereo not given)	none (no result: LASV entry inh, SARS PLP yeast, HCMV inh, HCV inh, Marburg entry inh)
COc1nc(N)nc(NC(=O)c2cccs2)c1N=O	HCMV inh -78, FMDV inh inconclusive (no result: SARS PLP yeast)
CCN(Cc1ccncc1)C(=O)c1cc(COc2ccc(C)c(C)c2)on1	HCMV inh -74, HCV inh inconclusive, Marburg entry inh inconclusive
Cc1ccccc1OCCCSc1nc2ccccc2[nH]1	LASV entry inh inconclusive, HCMV inh -70, HCV inh inconclusive, FMDV inh inconclusive, Marburg entry inh inconclusive
O=C1c2ccccc2C(=O)c2c1ncn2-c1ccccc1	HCMV inh -67.6, HCV inh inconclusive, Marburg entry inh inconclusive
CCc1ccc(NC(=O)CSC2=C(C#N)[C@H](c3ccco3)C3=C(CCCC3=O)N2)cc1	none (no result: LASV entry inh, SARS PLP yeast, HCMV inh, HCV inh, FMDV inh)
Cc1ccc(Cn2ccsc2=NC(=O)COC(=O)c2ccc(NC(=O)CC#N)cc2)cc1	LASV entry inh inconclusive, HCV inh inconclusive, FMDV inh 25.1µM, Marburg entry inh inconclusive
Cc1nn(-c2ccccc2)c(-n2cccc2)c1C(=O)NCCCN1CCN(c2ccccc2F)CC1	LASV entry inh inconclusive, Marburg entry inh inconclusive (no result: SARS PLP yeast, HCV inh)
O=S(=O)(c1ccc(F)c(F)c1F)N1CCN(c2ncnc3sccc23)CC1	LASV entry inh inconclusive, HCMV inh -79, HCV inh inconclusive, FMDV inh inconclusive, Marburg entry inh inconclusive
COc1ccc(NC(=O)COc2ccc(-c3nn(C)c(=O)c4ccccc34)cc2)cc1	Marburg entry inh inconclusive
COc1ccc(-n2nc(C(=O)NCC(=O)Nc3cc(OC)ccc3OC)c3ccccc3c2=O)cc1	HCV inh inconclusive, FMDV inh inconclusive, Marburg entry inh inconclusive (no result: LASV entry inh)
CN(C)c1ccc(CNc2ccc3c(c2)ncn3C)cc1	HCMV inh -102, HCV inh inconclusive, Marburg entry inh inconclusive
O=C(O)c1ccc(Cl)c(S(=O)(=O)N2CCCCCC2)c1	none (no result: FMDV inh)
C/C(N)=C(/C#N)C(=O)CSc1nc2cc(Cl)ccc2s1	HCV inh 8.9µM
CC(C)COc1ccc(CN=C(N)N=C(N)N)cc1Cl	HCMV inh -76, HCV inh inconclusive, FMDV inh inconclusive (no result: LASV entry inh, Marburg entry inh)
COc1cc(-c2cc(=O)c3ccccc3o2)ccc1O	none (no result: LASV entry inh, Marburg entry inh)
O=[N+]([O-])c1ccccc1/C=N/N1CCN(c2ccncc2S(=O)(=O)N2CCCCC2)CC1	LASV entry inh inconclusive, HCV inh inconclusive, FMDV inh inconclusive, Marburg entry inh inconclusive
CC(c1ccccc1)N(NC(=O)C(O)(c1ccccc1)c1ccccc1)C(=O)c1ccccc1 (stereo not given)	HCMV inh -74.2, HCV inh inconclusive, Marburg entry inh inconclusive
N#C/C(=C\c1ccc(O)c(O)c1)C(=O)NCCCCc1ccccc1	none (no result: LASV entry inh, SARS PLP yeast, HCMV inh, HCV inh, Marburg entry inh)
CN(C)c1ccc(-c2nc3ccc(Cl)cn3c2Nc2ccc3c(c2)OCCO3)cc1	Marburg entry inh inconclusive (no result: SARS PLP yeast, HCV inh)
Cc1ccc(CN(Cc2cc3cc4c(cc3[nH]c2=O)OCCO4)Cc2nnnn2Cc2ccco2)cc1	LASV entry inh inconclusive, HCV inh inconclusive, Marburg entry inh inconclusive
